This is a sample that favours compounds with a hit; in the whole collection about 0.65% have one here.
SARS PLpro yeast: SARS-CoV PLP inhibition in yeast | 330,000 tested, 0.19% active | Potency, µM (series often up to 32.9 µM), hits mostly activators | S. cerevisiae expressing SARS-CoV PLpro, growth rescue; further: nearly all actives have a fitted effect of over 55% in size
NS1 inh: blocks influenza NS1 protein function; Potency, µM (highest dose often 46.1 µM); 270,000 tested, 0.4% active; further: actives are rising curves; nearly all actives have a fitted effect of over 50% in size
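In this qHTS, NS1 from influenza A is expressed in budding yeast, where it slows growth. Cells are switched from glucose to 2% galactose medium (pH 6.0, -URA), treated with compound, and growth recovery is read at OD600.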
AMA1 RON2 block: inhibitors of Plasmodium falciparum AMA1-RON2 interaction; AID 720542; AlphaScreen AMA1-biotinylated RON2 peptide binding; Potency, µM (titrated, usually from 58.2 µM), hits mostly inhibitors; 360,000 tested, 0.2% active; active means well fitted inhibition curve with a large enough effect; inconclusive means small, poorly fitted or top-dose-only effect; inactive means no such curve, though single readings can be large or run the other way; further: nearly all actives have a fitted effect of over 45% in size
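AMA1 (3D7) with his tag at 25 nM final met compounds first, then biotinylated RON2 peptide at 25 nM; detection used donor plus acceptor beads, 10 µg/mL apiece, read by AlphaScreen after 30 min at room temperature.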
Flu NS1 inh: validation of influenza NS1 protein function inhibitors. shares compounds with NS1 inh. influenza NS1 function cell assay, 15-point titration. activity change, negative = inhibition, % at 32.9 µM. 1,400 tested, under 10 active. AID 492980
PR8 titer: influenza virus titer reduction, NS1 project | shares compounds with NS1 inh | MDCK infected influenza A/PR/8/34, virus titer TCID50; active compounds read low | virus titer (log TCID50), log10 TCID50 at 5 µM | 95 tested, 30% active; call rule not given here
Each line names hits and unclear results; the compound was inactive in the other large screens (follow-up assays come after a bar, where shown). Unless noted, the call rests on the fitted dose curve.

Cc1ccccc1-c1nc2ccccc2c(=O)n1/N=C/c1ccccc1[N+](=O)[O-]	NS1 inh 3.16µM | Flu NS1 inh inactive
CC(=O)N1CCc2cc(S(=O)(=O)NC(CC(C)C)C(=O)N3CCCC3)ccc21 (configuration not stated)	none
Cc1ccccc1Nc1nn2c(=O)c3ccc(C(=O)N4CCCC(C)C4)cc3nc2s1 (configuration not stated)	none (no result: SARS PLpro yeast, NS1 inh)
Cc1ccc(SCC(=O)Nc2ccc3c(c2)C(=O)N(C)C3=O)cc1	NS1 inh 2.5µM | Flu NS1 inh inactive
CC(C)c1ccc(CNc2ccc3c(c2)ncn3C)cc1	none
O=C(NCC1CCCCC1)C12CN(Cc3ccccc3)CC1C(c1cccc([N+](=O)[O-])c1)=NO2 (configuration not stated)	none
N#Cc1ccc(C23CC4CC(CC(C4)C2)C3)[nH]c1=O	AMA1 RON2 block inconclusive
CCOc1ccc(C2N(c3ccc(Cl)cc3)C(=O)C3CCCN32)cc1OC (configuration not stated)	NS1 inh 7.9µM | Flu NS1 inh inactive
Cc1ccc(NC(=O)C2(C)Cc3ccccc3C(=O)O2)cc1 (configuration not stated)	none
CN(C)c1ccc(S(=O)(=O)N2CCCCC2)cc1NC(=O)CN1C(=O)NC2(CCCC2)C1=O	none (no result: SARS PLpro yeast, NS1 inh)
CCOC(=O)CCNC(=O)N1CCCC(Cc2ccccc2)(C(=O)OCC)C1 (configuration not stated)	none
COc1ccc(C2Nc3ccccc3C(=O)N2O)cc1OC (configuration not stated)	none
CCOC(=O)Cc1csc(NC(=O)CCCC(=O)O)n1	none
O=C(O)CC/C(=C\c1cccc(NC(=O)c2ccccc2Cl)c1)c1nc2ccccc2s1	NS1 inh inconclusive | Flu NS1 inh inactive
O=C(O)CCNc1ccccc1C(=O)O	none (no result: SARS PLpro yeast, AMA1 RON2 block)
COc1ccccc1Nc1nnc(SCc2nnc(-c3cc(OC)c(OC)c(OC)c3)o2)s1	none
Cc1c(C(=O)N2CCCCCC2)c(S(=O)(=O)Nc2ccc(F)cc2)c(C)n1C	none
CCCCC(C(=O)O)C(C)CC(=O)Nc1ccn(-c2ccccc2)n1 (configuration not stated)	NS1 inh 2.8µM | Flu NS1 inh inactive
CCOc1ccc(/C=N/NC(=O)Cc2csc(Nc3cccc(C(F)(F)F)c3)n2)c(OCC)c1	none
Cn1c(=O)c2c(n(Cc3ccccc3)c1=O)NC(=O)C2CC(=O)NCc1cccc(Cl)c1 (configuration not stated)	NS1 inh 14.1µM | Flu NS1 inh inactive
O=C(Cc1cccc2ccccc12)N/N=C/c1ccc(Sc2nc3ccccc3s2)o1	NS1 inh 10µM | Flu NS1 inh inactive
Cc1ccc(C(=O)O/N=C(\N)c2cccc([N+](=O)[O-])c2)cc1	none
CCOC(=O)CSc1nnc(CNc2ccc(Cl)cc2)n1-c1ccccc1	none
O=C(O)c1ccc2c(c1)C(=O)N([C@H](Cc1ccc(Cl)cc1)C(=O)O)C2=O	none (no result: NS1 inh, AMA1 RON2 block)
Cc1sc2nc(CSCC(=O)N(CCC#N)c3ccccc3)[nH]c(=O)c2c1C	none
Cc1ccc(-c2nc3ccccc3c(=O)n2-c2c(C)n(C)n(-c3ccccc3)c2=O)cc1	none
Cc1ccc(NC(=O)CSc2nc3ccccc3c3nc(CCc4c(C)n[nH]c4C)nn23)cc1F	none
O=C1CNC(=S)N1CCCn1ccnc1	none (no result: NS1 inh)
O=C(NCc1ccc2c(c1)OCO2)C12CN(Cc3ccccc3)CC1C(c1cccc([N+](=O)[O-])c1)=NO2 (configuration not stated)	NS1 inh 13µM | Flu NS1 inh inactive
CC(C)Sc1nc(-c2cccs2)nc2cc(Cl)ccc12	none (no result: SARS PLpro yeast, NS1 inh)
Cc1cc(C2=CC(C)(c3cc(C)oc3C)Nc3nc(C(F)(F)F)nn32)c(C)o1 (configuration not stated)	NS1 inh 18µM (no result: AMA1 RON2 block) | Flu NS1 inh inactive
Cc1ccccc1-n1c(SCC(=O)c2c(N)n(C)c(=O)n(C)c2=O)nnc1-c1cccnc1	none
Cc1c(CC(=O)N[C@@H](C)C(=O)O)c(=O)oc2cc3oc4c(c3cc12)CCCC4	none
CCCCc1cc(=O)oc2cc(C)cc(OC(C)C(=O)NCc3ccncc3)c12 (configuration not stated)	none
O=C(CC1C(=O)NCCN1Cc1cccc(F)c1)NCCCOc1cccnc1 (configuration not stated)	none
COc1ccc(CN2CCN(Cc3ccc(C(F)(F)F)cc3)CC2)cc1	AMA1 RON2 block inconclusive
O=C(O)CSc1c(Cl)c(=O)oc2ccc(Cl)cc12	none (no result: SARS PLpro yeast, NS1 inh)
CN(CCC1CCOCC1)C(=O)C1CCC(=O)N(CCc2cccc(F)c2)C1 (configuration not stated)	none
Cc1nnc(NC(=O)C2CC(=O)N(c3ccc4c(c3)OCCO4)C2)s1 (configuration not stated)	none (no result: NS1 inh)
Cc1ccccc1C1C2=C(Nc3[nH]n(-c4ccccc4)c(=O)c31)c1ccccc1C2=O (configuration not stated)	NS1 inh 11µM (no result: AMA1 RON2 block) | Flu NS1 inh inactive
COc1cccc(CN(C)C(=O)CC[C@H]2O[C@@H](n3ccc(=O)[nH]c3=O)[C@H](O)[C@@H]2O)c1	none (no result: SARS PLpro yeast, NS1 inh)
Cc1ccc(CCNC(=O)C23CN(Cc4ccccc4)CC2C(c2cccc([N+](=O)[O-])c2)=NO3)cc1 (configuration not stated)	none
NC(Cc1nc2ccccc2[nH]1)c1ccc(Cl)cc1 (configuration not stated)	none
CCN(C(=O)C(C)OC(=O)CCCNC(=O)c1ccc(Cl)cc1)c1ccccc1 (configuration not stated)	none (no result: NS1 inh)
N#C/C(=C\c1c[nH]c2ccccc12)C(=O)Nc1ncc(Cc2ccc(Cl)cc2Cl)s1	NS1 inh 11.2µM | Flu NS1 inh inactive
CCC(=O)N/N=C(\C)CC(=O)Nc1ccc(F)cc1	none (no result: NS1 inh)
CCOc1ccc(-n2c(SCC(=O)NC)nnc2-c2ccco2)cc1	none
CCc1cc(=O)oc2cc(C)cc(OCC(=O)N[C@@H](CSCc3ccccc3)C(=O)O)c12	SARS PLpro yeast inconclusive, NS1 inh 10µM | Flu NS1 inh inactive | PR8 titer 7.3
C[C@@H](C(=O)Nc1ccc2ccccc2c1)[C@@H]1C[C@@]1(C)[C@@H](NC(=O)c1ccccc1)c1ccccc1	NS1 inh 13µM | Flu NS1 inh inactive | PR8 titer inactive
CCOc1ccc2c(c1)/C(=N/N1C(=O)c3ccccc3C1=O)C(=O)N2	none (no result: NS1 inh)
CC(C)(C)OC(=O)N[C@H](C(=O)OC(C)(C)C)c1ccccc1	none (no result: NS1 inh)
CCc1ccc(NC(=O)CC2C(=O)Nc3c2c(=O)n(C)c(=O)n3C)cc1 (configuration not stated)	none
CC1(c2nnnn2-c2ccc3c(c2)OCCO3)CCC(=O)N1Cc1cccc(C(F)(F)F)c1 (configuration not stated)	none (no result: SARS PLpro yeast, NS1 inh)
CNC(=O)Oc1ccc2c(c1)[C@]1(C)CCN(C)[C@@H]1N2C	none
COc1ccccc1Nc1nn2c(=O)c3ccc(C(=O)N4CCC(C)CC4)cc3nc2s1	NS1 inh inconclusive | Flu NS1 inh inconclusive
CC/C(=N\NC(=O)c1ccc(CN(C)S(=O)(=O)c2ccc(C)cc2)cc1)c1ccc(OC(F)F)cc1	NS1 inh inconclusive | Flu NS1 inh inactive
Cc1ccccc1-n1nc(C(=O)O)c(C)c(C#N)c1=O	NS1 inh 2.8µM | Flu NS1 inh inactive
O=C1NC(=O)C2(Cc3ccccc3N3CCCC32)C(=O)N1c1ccc(Cl)cc1 (configuration not stated)	NS1 inh 11µM | Flu NS1 inh inactive
COc1ccc(N=C2S/C(=C\c3ccco3)C(=O)N2CC(C)C)cc1	none
